According to PubChem BioAssay AID588689 (Southern Research Specialized Biocontainment Screening …, 2011):
The whole screen tested about 340,000 compounds, of which about 1,000 (0.29%) were called active. Rule as the data show it: inconclusive = inhibition above about 29% without an active follow-up result; inactive = below that. Not all results are given here. Results with a measured potency or affinity are listed apart.

Molecular target: Genome polyprotein (Dengue virus type 2 (strain 16681-PDK53)) (UniProt P29991)
Assay: Dengue-2 NS5 methyltransferase inhibitors, primary screen, biochemical, confirmation dose response (AID 588689)
Conditions: Dengue-2 NS5 methyltransferase capping enzyme assay, at 25 µM, active compounds read high

inhibition, inactive:
Cc1[nH]oc(=O)c1N=Nc1ccc2[nH]c(=O)[nH]c2c1 -0.78%
Cc1c(NC(=O)Nc2cccc(Cl)c2Cl)c(=O)n(-c2ccccc2)n1C 3.9%
C/C(N)=C(/C#N)C(=O)COC(=O)[C@@H](NC(=O)c1ccccc1Cl)C(C)C -7.12%
CCCCc1nnc(SCC(=O)Nc2nccs2)n1CC -0.32%
CC1CCCN(S(=O)(=O)c2ccc3[nH]c(=O)cc(C(=O)NCCCN4CCCCCC4)c3c2)C1 (centres undefined) -5.49%
Cc1cccc(N2C(=O)c3ccc(Br)cc3C2=O)n1 -2.38%
NC1=C(Br)C(=O)c2ncccc2C1=O 20.2%
O=C1c2cccnc2-c2ncccc21 5.95%
COC1=C(N)C(=O)c2nc(C)ccc2C1=O 12.3%
O=C(OCC(=O)N1CCOCC1)c1ccc[nH]c1=O -3.24%
CCN(Cc1ccccc1)C(=O)CCNS(=O)(=O)c1cc(Br)cnc1N 2.62%
CC1CCN(c2nc3ccc(C(=O)N4CCN(Cc5ccc6c(c5)OCO6)CC4)cc3s2)CC1 -4.17%
COc1ccc2nc(N3CCC(C)CC3)c(C#N)cc2c1 14.4%
COc1ccc2nc(N3CCCC3)c(C#N)cc2c1 12.8%
CC(=O)Nc1ccc(NC(=O)C(C)OC(=O)CCC2CCCCC2)cc1 (centres undefined) 0.32%
CCN(C(=O)COC(=O)/C=C/c1ccc(Cl)c(Cl)c1)c1c(N)n(Cc2ccccc2)c(=O)[nH]c1=O 2.22%
COc1ccccc1OCCCCNC(C)(C)C -1.39%
O=C(Nc1ccc(S(=O)(=O)Nc2ncccn2)cc1)c1ccc(Br)o1 -3.89%
N#Cc1c(N)sc2c1CCCCCC2 -3.42%
CC1(C)Cc2c(C#N)c(N)sc(=S)c2CO1 4.14%
COc1cc2c(cc1OC)C(c1ccccc1F)NCC2 (centres undefined) -3.4%
O=C(CN1CCC(NC(=O)c2ccccc2Cl)CC1)NCc1ccccc1 -1.62%
COc1ccc(CNC(=O)C(C)N2CCN(S(=O)(=O)c3ccccc3F)CC2)cc1 (centres undefined) -2.2%
COc1ccc(/C=C2/C(=O)ON=C2c2ccccc2)cc1OC -17.6%
CCOc1cc(/C=C2/C(=O)ON=C2C)ccc1OCc1ccc(F)cc1 24.8%
C=CCOc1ccc(/C=C2/C(=O)ON=C2C)cc1OC 28.1%
CCOc1ccc(Cl)cc1/C=C1/C(=O)ON=C1C 20.2%
CCOc1cc(/C=C2\C(=O)ON=C2C)ccc1OCc1ccccc1 -8.01%
COc1cc(/C=C2/C(=O)ON=C2c2ccccc2)ccc1O -8.45%
CCOc1cc(/C=C2/C(=O)ON=C2C)ccc1O -24.5%
CCCOc1ccc(/C=C2/C(=O)ON=C2C)cc1Cl 12.4%
NC(=O)c1ccc(NC(=O)c2cccc(Oc3ccccc3)c2)cc1 -7.28%
CCn1c(CC(=O)Nc2ccccc2)nnc1SCc1nc2ccccc2c(=O)[nH]1 -0.79%
Nc1ncnc2c1ncn2[C@@H]1O[C@H](CNC(=O)[C@H](N)Cc2cscn2)[C@@H](O)[C@H]1O -4.56%
NC(=O)c1cc([N+](=O)[O-])ccc1NCc1cccc(N)c1 -0.8%
COC(=O)Cn1c(=NC(=O)c2ccc(Cl)s2)sc2cc(C)ccc21 4.02%
O=C(NC(=S)NCc1ccccc1)c1ccccc1[N+](=O)[O-] -9.35%
O=C(NCCc1ccccc1)C(=O)Nc1ccc2c(c1)OCCO2 -12.2%
O=C(c1ccc(Cl)c(Cl)c1)N1CCN(c2ccccn2)CC1 -2.38%
COCCN(C(=O)CSc1nnc(-c2ccccc2F)n1N)c1c(N)n(Cc2ccccc2)c(=O)[nH]c1=O 11.2%
CCOc1ccc(OCCCC(=O)NCCOc2ccccc2OC)cc1 -5.46%
Cc1cccc(OCC(=O)NC(=S)Nc2ccc(S(=O)(=O)NC3CCCCC3)cc2)c1 0%
CN1CCc2nc(SC(C(=O)O)c3ccccc3)c(C#N)c(-c3cccs3)c2C1 (centres undefined) 23.2%
CC(C)(C)C(=O)CSc1nc2c(c(-c3cccs3)c1C#N)CCC2 -8.9%
Cc1ccc(CNC(=O)CCS(=O)(=O)c2ccc(Br)cc2)cc1 -2.71%
Cc1nc2ccccc2c(=O)n1NC(=O)c1ccc(C(C)(C)C)cc1 -7.84%
O=C(O)CC(NC(=O)C12CC3CC(CC(C3)C1)C2)c1cccc([N+](=O)[O-])c1 (centres undefined) 4.1%
O=C(O)c1cccc(-c2ccc(/C=C3/SC(=Nc4ccccc4)N(Cc4cccnc4)C3=O)o2)c1 3.26%
CCN=C1S/C(=C\c2ccc(-c3cccc(C(=O)O)c3)o2)C(=O)N1CC 0.91%
COc1ccc(C(=O)CN2C(=O)NC3(CCCc4ccccc43)C2=O)cc1 (centres undefined) -6.6%
O=C(O)Cn1c(CC(=O)N2CCCC2)nc2ccccc21 2.7%
CCOC(=O)c1cc(-c2ccc(/C=C3/C(=O)NC(=O)C(C#N)=C3C)o2)ccc1Cl 44.5%
O=C(O)/C(=C\c1ccc(-c2ccccc2[N+](=O)[O-])o1)c1ccccc1 25.4%
CC1=C(C#N)C(=O)NC(=O)/C1=C\c1ccc(-c2ccc(C)cc2[N+](=O)[O-])o1 23.7%
N#C/C(=C/c1ccc(-c2ccccc2[N+](=O)[O-])o1)C(N)=O -17.5%
N#C/C(=C\c1ccc(-c2ccccc2[N+](=O)[O-])o1)C(N)=O -6.96%
O=[N+]([O-])c1ccccc1-c1ccc(/C=N/n2cnnc2)o1 1.62%
CCN1C(=O)[C@H]2[C@@H](c3ccc(C)cc3)N3C(=O)N(c4cccc(Cl)c4)C(=O)[C@@]3(Cc3ccccc3)[C@H]2C1=O 0%
NC(=O)CSc1oc(-c2ccc(F)cc2)nc1S(=O)(=O)c1ccccc1 -9.82%
